# Measurements as given in the supplement of paper PMC4840960.
# ± gives the standard deviation of the averaged measurements.
# Experiments:
# [1] = system: E18 rat cortical neuron-glia co-culture; experiment: fiber score / MBP score (myelination specific beyond OL differentiation) (ratio); higher = more myelination-specific MBP alignment; conditions: treatment time: 8 days (DIV5-DIV13)
# Summary of the method: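 Reported values are fiber score (continuous MBP fiber length per Olig2+ nucleus) divided by MBP score (thresholded MBP area × intensity per Olig2+ nucleus). They come from primary E18 rat cortical co-cultures treated with library compounds at 1 or 5 µM in myelination medium from DIV5 to DIV13, then fixed in 4 % paraformaldehyde, immunostained for MBP and Olig2 with DAPI, and analysed over four 10X fields per well in duplicate wells.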
# [2] = system: E18 rat cortical neuron-glia co-culture; experiment: myelination (MBP fiber length per Olig2+ nucleus), % of 1 µM DAPT response (DMSO = 0) (% of DAPT); higher = more myelination, active = 50 or more; conditions: treatment time: 8 days (DIV5-DIV13)
# Summary of the method: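 Rat cortical co-cultures from E18 tissue were dissociated with papain and plated at 20,000 cells/well on 96-well plates coated with poly-d-lysine/laminin. From DIV5 to DIV13, library compounds were added at 1 or 5 µM in myelination medium. After fixation in 4 % paraformaldehyde, cultures were immunostained for MBP and Olig2 and counterstained with DAPI, and four 10X fields were analysed in each of duplicate wells. The myelination value is the length of continuous straight MBP fibers per Olig2+ nucleus, normalised so that 0.1 % DMSO is 0 and a 1 µM positive control is 100.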
Compound,fiber score / MBP score ([1]; 1 µM),fiber score / MBP score ([1]; 5 µM),myelination ([2]; 1 µM),myelination ([2]; 5 µM)
CCC1(c2ccc(N)cc2)CCC(=O)NC1=O (stereo not given) [Aminoglutethimide],0.845,0.779,-5.42 (inactive),-5.16 (inactive)
NC(=O)C[S+]([O-])C(c1ccccc1)c1ccccc1 (stereo not given) [Modafinil],0.88,0.861,-9.51 (inactive),-26.7 (inactive)
CN1CC[C@]23CCCC[C@H]2[C@H]1Cc1ccc(O)cc13 [Levorphanol],0.869,0.735,-27.6 (inactive),-51.1 (inactive)
O=C(O)C(Cl)Cl [Dichloroacetic Acid],0.765,0.882,-10.2 (inactive),-7.43 (inactive)
CC(C)N(CCC(C(N)=O)(c1ccccc1)c1ccccn1)C(C)C (stereo not given) [Disopyramide],0.453,0.371,-13.9 (inactive),-13.6 (inactive)
c1cncc([C@@H]2CCCN2)c1 [Nornicotine],0.765,0.836,-20.2 (inactive),-19 (inactive)
CNC1=Nc2ccc(Cl)cc2C(c2ccccc2)=[N+]([O-])C1 [Chlordiazepoxide],0.994,0.605,0.872 (inactive),-16.1 (inactive)
Oc1ccc2c3c1O[C@H]1c4[nH]c5ccccc5c4C[C@@]4(O)[C@@H](C2)N(CC2CC2)CC[C@]314 [Naltrindole],0.716,0.673,-32.5 (inactive),-19 (inactive)
Cc1ncc2n1-c1ccc(Cl)cc1C(c1ccccc1F)=NC2 [Midazolam],0.908,1.88,-0.202 (inactive),31.1 (inactive)
C=CCN1CC[C@]23c4c5ccc(O)c4O[C@H]2C(=O)CC[C@@]3(O)[C@H]1C5 [Naloxone],0.965,1.09,-7.1 (inactive),3.29 (inactive)
O=C1CC[C@@]2(O)[C@H]3Cc4ccc(O)c5c4[C@@]2(CCN3CC2CC2)[C@H]1O5 [Naltrexone],1.3,0.956,14.8 (inactive),1.8 (inactive)
c1ccc2c(c1)Nc1ccccc1S2 [Phenothiazine],0.706,0.89,-16.1 (inactive),-5.33 (inactive)
CC(C)CC(N(C)C)C1(c2ccc(Cl)cc2)CCC1 (stereo not given) [Sibutramine],0.819 ± 0.34,1.02 ± 0.064,-9.43 (inactive),-0.392 (inactive)
CCCC(C)(COC(N)=O)COC(=O)NC(C)C (stereo not given) [Carisoprodol],0.713,0.796,-13 (inactive),-11.9 (inactive)
NC1=NC(=O)C(c2ccccc2)O1 (stereo not given) [Pemoline],0.628,0.845,-21.3 (inactive),-11.3 (inactive)
C[C@]12C/C(=C/O)C(=O)C[C@@H]1CC[C@@H]1[C@@H]2CC[C@@]2(C)[C@H]1CC[C@]2(C)O [Oxymetholone],0.813,0.965,-11.9 (inactive),-8.04 (inactive)
Cc1nnc2n1-c1ccc(Cl)cc1C(c1ccccc1)=NC2 [Alprazolam],0.628,0.823,-26.1 (inactive),-17.4 (inactive)
O=C(O)CCCc1ccc(N(CCCl)CCCl)cc1 [Chlorambucil],0.893,0.615,-6.49 (inactive),-17 (inactive)
CCN(C(C)=O)c1cccc(-c2ccnc3c(C#N)cnn23)c1 [Zaleplon],0.794,1.2,-13.6 (inactive),16 (inactive)
CN1C(=O)COc2c(C(=O)NC3CN4CCC3CC4)cc(Cl)cc21 (stereo not given) [Azasetron],0.754,0.901,-6.5 (inactive),2.28 (inactive)
CN1CC[C@@H](c2ccc(F)cc2)[C@H](COc2ccc3c(c2)OCO3)C1 [N-Methylparoxetine],0.423,0.379,-58.7 (inactive),-60.5 (inactive)
NC(=O)OCCCc1ccccc1 [Phenprobamate],0.695,0.885,-14.2 (inactive),-11.4 (inactive)
C#CCN(C)[C@H](C)Cc1ccccc1 [Selegiline],0.779 ± 0.13,1.02 ± 0.14,-16 (inactive),-0.224 (inactive)
CN1CC[C@]2(c3cccc(O)c3)Cc3nc4ccccc4cc3C[C@H]2C1,0.572,0.822,-18.1 (inactive),2.91 (inactive)
Oc1cc2c(cc1O)[C@H]1c3ccccc3CN[C@@H]1CC2 (racemic) [Dihydrexidine],1.05,3.38,-4.93 (inactive),-20.9 (inactive)
